Experimental data reported in PubChem BioAssay AID652068 (The Scripps Research Institute Molecular Screening Center, 2013).
Values joined by “and” are separate entries in the source; they are usually repeats but may differ in a detail not shown here. Identical values can stand only once. About 4,000 (93%) of roughly 4,300 compounds were called active. The set was probably picked from earlier hits. The list is a sample of the results. Values without a mark were called inactive.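 The calls were made as follows: active = inhibition above its plate's cutoff, the mean test-well inhibition plus 3 SD (cut at about 4.8% in these data); inactive = the rest.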

Experiment: DNA CAG/GTC dye complex inhibitors – biochemical, fluorescence, TO-PRO-1 dye, d(CAG) DNA oligo, counter-screen for rCAG RNA repeat binder project (AID 652068);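 also: 0% = DNA dye mix with DMSO and 100% = 100 µM mitoxantrone; hits displace the dye from DNA and so lower well fluorescence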
Details: d(CAG) DNA oligo TO-PRO-1 dye displacement, at 3 µM, hits give high values

Compound | inhibition
Cc1nnc(SC(C(=O)Nc2cc(Cl)cc(Cl)c2)c2ccccc2)[nH]c1=O (stereo not drawn) | 28% (active)
Cn1c2ccccc2c2cc(/C=C(\NC(=O)c3ccccc3)C(=O)NCC(=O)O)ccc21 | 12.6% (active)
O=C(O)c1ccc(NC(=O)c2cn(-c3ccccc3)nc2-c2ccc(Cl)cc2)cc1 | 23.2% (active)
O=C(N/N=C/c1c(Cl)[nH]c2ccccc12)c1sc2ccccc2c1Cl | 17.5% (active)
O=C(O)c1[nH]c2ccccc2c1C(c1cccc(O)c1)c1c(C(=O)O)[nH]c2ccccc12 | 12.6% (active)
CCOc1cc(C)ccc1OCc1nnc(SCC(=O)Nc2cccc(C(=O)O)c2)n1-c1ccccc1 | 11.8% (active)
COc1cccc2sc(NNC(=O)c3nc4ccccc4s3)nc12 | 42.1% (active)
O=c1cc(CN2CCN(S(=O)(=O)/C=C/c3ccccc3)CC2)c2ccc(O)cc2o1 | 13.1% (active)
CCC(C)Cn1c(O)cc2nn(-c3nc4ccccc4s3)c(=O)c-2c1C (stereo not drawn) | 30.4% (active)
Cc1oc2cc([N+](=O)[O-])c(O)c([N+](=O)[O-])c2c1C(=O)c1ccc(Br)cc1 | 15.8% (active)
O=c1oc(-c2ccccc2NS(=O)(=O)c2ccc(Cl)cc2)nc2ccccc12 | 8.49% (active)
Cc1cc(C)cc(OCC(=O)Nc2cc(NC(=O)COc3cc(C)cc(C)c3)cc(C(=O)O)c2)c1 | 39.1% (active)
Oc1c(Cl)cc(Cl)c(Cl)c1Cc1c(O)c(Cl)cc(Cl)c1Cl | 76.5% (active)
COC(=O)c1sc(-c2ccc(C(C)(C)C)cc2)cc1NC(=O)/C=C/C(=O)O | 41.3% (active)
COc1cc(C2CC(=O)N3CN(Cc4ccccc4)CSC3=C2C#N)ccc1OCc1ccccc1 (stereo not drawn) | 12.4% (active)
Cc1sc2nc(SCC(=O)c3ccc(O)c(O)c3)n(Cc3ccco3)c(=O)c2c1C | 31.4% (active)
O=C(Nc1cccc(Cl)c1)Nc1ccccc1NS(=O)(=O)c1cccs1 | 9.83% (active)
CCOc1cc(/C=C(\C#N)c2nc(-c3cccs3)c(NC(C)=O)s2)ccc1O | 16.7% (active)
Cc1ccc(NC(=O)CSc2nc(CSc3ccc(C)cc3)cc(=O)[nH]2)cc1 | 16.7% (active)
CCOC(=O)c1c(NC(=O)C2CC=CCC2C(=O)O)sc(C)c1CC (stereo not drawn) | 5.11% (active)
Cc1ccc(OCCC(=O)Nc2ccc(S(=O)(=O)Nc3nccs3)cc2)cc1 | 14.7% (active)
Cc1ccc(Nc2nc(CSc3nnnn3-c3ccccc3)cc(=O)[nH]2)cc1 | 16.6% (active)
CCc1ccc(N2CC(C(=O)Nc3ccc(S(=O)(=O)Nc4nccs4)cc3)CC2=O)cc1 (stereo not drawn) | 16.7% (active)
Cc1ccc(C(=O)/C=C/Nc2ccc(S(=O)(=O)Nc3onc(C)c3C)cc2)cc1 | 16.3% (active)
COc1cc(C(=O)Nn2c(O)c(C3=c4ccccc4=NC3=O)sc2=S)ccc1O | 8.15% (active)
O=C(O)c1ccc(NN=CC2=C(N3CCOCC3)/C(=C/c3ccccc3)CC2)cc1 | 30.8% (active)

Compound | inhibition
O=C(COc1ccc([N+](=O)[O-])cc1)Nc1cccc(C(=O)Nc2ccccc2C(=O)O)c1 | 24.8% (active)
Cc1ccc(-n2ncc3c(Nc4cccc(C(=O)O)c4)ncnc32)cc1 | 4.92% (active)
N#Cc1c(-c2ccccc2)nc(SCc2cccc(C(F)(F)F)c2)[nH]c1=O | 50% (active)
O=C(COC(=O)c1ccc(NS(=O)(=O)c2cccs2)cc1O)Nc1ccc(F)cc1 | 5.07% (active)
COc1ccc(Cl)cc1-n1c(=S)sc2c(=O)n(-c3ccc(F)cc3)c(SCC(=O)O)nc21 | 8.24% (active)
Cc1ccc(NC(=O)Nc2nnc(-c3ccncc3)s2)cc1 | 13.7% (active)
N#Cc1c(NC(=O)C2CC(Cl)=CCC2C(=O)O)sc2c1CCCCC2 (stereo not drawn) | 9.19% (active)
Cc1ccccc1OCC(=O)Nc1nnc(S(=O)(=O)N2CCCC2)s1 | 10.8% (active)
O=C(NC(=S)Nc1ccccc1C(=O)O)c1ccc(-c2ccc(Br)cc2)o1 | 40.4% (active)
COc1ccc2[nH]c3c(C)c4cc[n+](C)cc4c(C)c3c2c1 | 61.2% (active)
Cc1cc(C)c2nc(-c3cccnc3)cc(C(=O)Nc3ccc(S(=O)(=O)Nc4onc(C)c4C)cc3)c2c1 | 58.6% (active)
O=C(Nc1ccc(S(=O)(=O)Nc2nccs2)cc1)c1cc(-c2ccncc2)nc2ccccc12 | 29.6% (active)
O=C(O)c1ccc(N/N=C/c2cn(-c3ccccc3)nc2-c2cccs2)cc1 | 23% (active)
N#CCC(=O)Nc1ccc(C(=O)OCC(=O)Nc2sc3c(c2C#N)CCCC3)cc1 | 17% (active)
Cc1ccc(-c2csc(C(C#N)=C(O)CN3CCN(C(=O)c4ccco4)CC3)n2)cc1 | 18.7% (active)
COc1cc(/C=C2/C(=O)NN(c3cccc(Cl)c3)C2=O)cc(Br)c1O | 9.22% (active)
N#Cc1ccccc1CN1C(=O)S/C(=C/c2cccn2-c2cccc(C(=O)O)c2)C1=O | 25.7% (active)
COc1ccccc1C1C(C#N)=C(N)Oc2c1c(-c1ccccc1)nn2-c1ccccc1 (stereo not drawn) | 12% (active)
Cc1ccc(-n2c(SCC(=O)Nc3ccc(S(=O)(=O)Nc4nccs4)cc3)nnc2-c2cccnc2)cc1 | 24.7% (active)
CN1CCN(S(=O)(=O)c2cccc(C(=O)Nc3sccc3C#N)c2)CC1 | 7.1% (active)
Cc1nnc(NC(=O)Nc2ccc(Cl)c(Cl)c2)s1 | 21.5% (active)
O=c1ccc2c(-c3ccccc3S(=O)(=O)O)c3ccc(O)c(O)c3oc-2c1O | 69.2% (active)
CC(C(=O)Nc1ccc(O)c(C(=O)O)c1)N1C(=O)/C(=C/c2cccs2)SC1=S (stereo not drawn) | 42.3% (active)
NS(=O)(=O)c1ccc(N=Nc2c(O)[nH]c3ccc(Br)cc23)cc1 | 9.96% (active)
CCN1C(=O)/C(=C2/Sc3ccccc3N2CCCS(=O)(=O)O)SC1=S | 7.23% (active) and 13.9% (active)
Cc1ccc(Nc2nc(-c3ccc(O)cc3O)cs2)nc1 | 13% (active)

Compound | inhibition
O=C(O)c1ccccc1/C=N/Nc1ccc(S(=O)(=O)Nc2ccc(Cl)cc2)cc1[N+](=O)[O-] | 27.1% (active)
Cc1ccc(N=C2NC(=O)/C(=C/C=C/c3ccco3)S2)cc1C | 23.8% (active)
CC1(C(=O)NS(=O)(=O)c2ccc3ccccc3c2)CCN1C(=O)C1(c2ccc(Cl)cc2)CCC1 (stereo not drawn) | 31.7% (active)
COC(=O)c1ccc(COc2ccc(/C=C/C(=O)c3ccc(OC)c(CSCC(=O)O)c3)cc2OC)cc1 | 24.1% (active)
COc1cc2ccccc2cc1C(=O)Nc1ccc(S(=O)(=O)Nc2cc(C)on2)cc1 | 23.6% (active)
CC(=O)Nc1ccc(C(=O)Nc2nc(-c3cc(C)n(Cc4ccccc4)c3C)cs2)cc1 | 14.6% (active)
CCn1c(SCC(=O)Nc2ccc(S(=O)(=O)Nc3onc(C)c3C)cc2)nnc1-c1ccccc1 | 6.29% (active)
CCc1nnc(NS(=O)(=O)c2ccc(N=Cc3c(C)[nH]n(-c4ccc(C)cc4)c3=O)cc2)s1 | 32.2% (active)
CC(=O)Nc1ccc(S(=O)(=O)Nc2nc(-c3ccc(C(C)(C)C)cc3)cs2)cc1 | 30.7% (active)
N#Cc1c(-c2ccccc2)cc(-c2ccccc2)nc1SCC(=O)O | 13% (active)
Cc1cc(N2C(=O)C(O)=C(C(=O)c3ccc(C)o3)C2c2ccc(OCc3ccccc3)cc2)no1 (stereo not drawn) | 23.8% (active)
Clc1ccccc1CSc1nnc(-c2ccco2)c(-c2ccco2)n1 | 30% (active)
Cc1sc(NC(=O)c2ccc3ncsc3c2)c(C(N)=O)c1C | 7.12% (active)
Cc1oc2c(F)c(F)c(F)c(F)c2c1S(=O)(=O)Nc1cccc(C(F)(F)F)c1 | 13.1% (active)
O=C(Nc1ccccc1)Nc1nnc(COc2ccccc2F)s1 | 24.9% (active)
CC[C@@H](C)[C@H](NC(=O)CCc1c(C)c2cc3c4c(oc3c(C)c2oc1=O)CCCC4)C(=O)O | 14.9% (active)
C=CCSc1nsc(NC(=O)Nc2cccc(C(C)=O)c2)n1 | 16.3% (active)
COc1ccc(Br)cc1/C=N/Nc1ccc(S(=O)(=O)Nc2ccccc2C(=O)O)cc1[N+](=O)[O-] | 71.3% (active)
NC(c1csc(NC(=O)Nc2cccc(C(F)(F)F)c2)n1)C1CCCCC1 (stereo not drawn) | 4.91% (active)
O=C(CCCN1C(=O)/C(=C\c2ccco2)SC1=S)Nc1cccc2ccccc12 | 13.7% (active)
Cc1ccc(/C=C/C(=O)Nc2ccc([N+](=O)[O-])c(NC(=O)/C=C/c3ccc(C)o3)c2)o1 | 24.9% (active)
COc1ccc(S(=O)(=O)NCCc2c[nH]c3ccccc23)cc1OC | 0.56%
Cc1cc(Br)cn2c(Cc3cccc(F)c3)c(-c3cccc(Br)c3)nc12 | 2.14%
Cc1ccc(NC(=O)CC2S/C(=N/N=C3\CCCc4ccccc43)NC2=O)cc1 (stereo not drawn) | 17.1% (active)
COc1cc(NC(=O)c2ccccc2NS(=O)(=O)c2ccc(Cl)s2)cc(OC)c1 | 46.6% (active)
O=C(COc1ccccc1Cl)Nc1ccc(C(=O)c2ccc(C(=O)O)cc2)cc1 | 3.95%
